# Source: PubChem BioAssay (Tox21)
# Unmarked numbers belong to inactive results. Results filed as inconclusive are left out. Entries that show only a call come without a potency. Active and inactive are the calls of the source. Unless noted, the call rests on the fitted dose curve; in most records, active means well fitted curve in the direction sought with a large enough effect in the repeat runs; inconclusive means weak or mixed curves; inactive means no such curve, though single readings can be large; an effect the other way counts as inactive or inconclusive.
# Experiments:
# [1] = molecular target: Progesterone receptor (Homo sapiens) (UniProt P06401); assay: qHTS assay to identify small molecule agonists of the progesterone receptor (PR) signaling pathway (AID 1346784; calls by dose curve; further: nearly all actives have a fitted effect of over 30% in size)
# Progesterone receptor (Homo sapiens), sequence (P06401 whole entry, looked up): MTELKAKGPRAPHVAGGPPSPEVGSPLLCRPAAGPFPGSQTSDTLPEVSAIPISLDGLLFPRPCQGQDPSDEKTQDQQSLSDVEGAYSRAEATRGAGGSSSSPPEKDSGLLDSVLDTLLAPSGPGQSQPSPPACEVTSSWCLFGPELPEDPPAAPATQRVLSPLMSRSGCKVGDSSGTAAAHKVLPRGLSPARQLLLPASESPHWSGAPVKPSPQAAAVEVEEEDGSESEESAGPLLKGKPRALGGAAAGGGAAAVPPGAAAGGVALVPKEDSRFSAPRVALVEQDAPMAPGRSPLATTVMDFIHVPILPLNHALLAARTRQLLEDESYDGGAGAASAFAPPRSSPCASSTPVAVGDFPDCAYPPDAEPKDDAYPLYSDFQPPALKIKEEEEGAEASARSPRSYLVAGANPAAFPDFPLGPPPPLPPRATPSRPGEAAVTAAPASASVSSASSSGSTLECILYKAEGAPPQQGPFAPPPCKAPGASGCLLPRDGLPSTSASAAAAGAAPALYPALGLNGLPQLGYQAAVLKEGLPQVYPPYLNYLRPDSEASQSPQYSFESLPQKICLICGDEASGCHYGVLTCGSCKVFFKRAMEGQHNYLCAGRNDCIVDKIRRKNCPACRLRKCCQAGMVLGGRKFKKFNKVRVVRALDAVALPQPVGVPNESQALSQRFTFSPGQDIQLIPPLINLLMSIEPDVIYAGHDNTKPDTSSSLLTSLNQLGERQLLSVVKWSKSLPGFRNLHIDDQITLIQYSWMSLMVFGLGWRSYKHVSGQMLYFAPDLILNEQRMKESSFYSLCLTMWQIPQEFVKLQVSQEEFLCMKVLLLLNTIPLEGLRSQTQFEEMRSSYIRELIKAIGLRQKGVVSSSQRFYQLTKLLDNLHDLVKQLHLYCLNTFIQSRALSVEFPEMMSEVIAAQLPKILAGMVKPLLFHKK
# Outline: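 Compounds were tested for PR agonism in HEK 293T cells bearing a beta-lactamase gene under UAS control. Treatment lasted 16 hr at 37C; signal came from fluorescence of a FRET substrate.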
# [2] = qHTS assay to identify small molecule antagonists of the progesterone receptor (PR) signaling pathway - cell viability counter screen (AID 1346798); further: series mostly up to about 92 µM; nearly all actives have a fitted effect of over 50% in size
# Outline: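 Following a 4 hr attachment, PR-UAS-bla HEK293T cells in charcoal-stripped FBS medium were exposed to compounds with R5020 for 16 hr; CellTiter-Glo was added and luminescence read after 30 min at room temperature.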
# [3] = qHTS assay to identify small molecule agonists of the progesterone receptor (PR) signaling pathway - cell viability counter screen (AID 1346799; calls by dose curve; further: nearly all actives have a fitted effect of over 45% in size)
# Outline: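 Here, 3,000 PR-UAS-bla HEK293T cells per well were treated with compounds for 16 hr after a 6 hr preincubation at 37C and 5% CO2; cell viability is the CellTiter-Glo luminescence signal.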
# [4] = qHTS assay to identify small molecule antagonists of the TGF-beta/Smad signaling pathway - cell viability counter screen (AID 1346824); further: nearly all actives have a fitted effect of over 50% in size
# Outline: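 SBE-bla HEK 293T cells, incubated overnight, then compound plus 0.25 ng/mL TGF-beta1 (stock added) for 5 hr at 37 C. Viability was read in the same wells by CellTiter-Glo luminescence after 30 min at room temperature.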
# [5] = qHTS assay to identify small molecule agonists of the TGF-beta/Smad signaling pathway - cell viability counter screen (AID 1346829); further: top concentration of the series differs between compounds; nearly all actives have a fitted effect of over 45% in size
# Outline: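 CellTiter-Glo luminescence readout; SBE-bla HEK 293T cells, overnight plating, compound 5 hr at 37 C/5% CO2, then bla substrate 2 hr RT, then CellTiter-Glo 30 min RT.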
# [6] = qHTS assay to identify small molecule agonists of the TGF-beta/Smad signaling pathway (AID 1346859; active means well fitted activation curve with a large enough effect in the signal ratio in the repeat runs, not every such curve was filed as active; the % refers to the signal ratio; further: series mostly up to about 77 µM)
# Outline: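 Each well held 4,000 SBE-bla HEK 293T cells incubated overnight before compound addition; 5 hr later the cleavable FRET substrate went on for 2 hr at room temperature, and fluorescence was read at two emissions.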
# [7] = Human pregnane X receptor (PXR) small molecule agonists, qHTS cell viability counter screen (AID 1346977); further: nearly all actives have a fitted effect of over 50% in size; further: potency means the concentration at half of the fitted maximal effect
# Outline: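 Tox21 qHTS format; PXR-Luc HepG2, 2,000/well, charcoal-stripped FBS 5%. Cpd exposure 24hr. Read: CellTiter-Fluor fluorescence, multiplexed with luciferase.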
# [8] = Caspase-3/7 induction in HepG2 cells by small molecules, qHTS assay (AID 1346978); further: nearly all actives have a fitted effect of over 15% in size
# Outline: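 Wild-type HepG2 cells, 2,000/well, settled 5 hr at 37 C and 5% CO2, then compound-treated for 17 hr; caspase-3/7 activity read by luminescent Caspase-Glo 3/7 after 30 min at room temperature.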
# [9] = Caspase-3/7 induction in CHO-K1 cells by small molecules, qHTS cell viability counter screen (AID 1346979); further: nearly all actives have a fitted effect of over 35% in size; further: potency means the concentration at half of the fitted maximal effect
# Outline: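 CellTiter-Fluor viability check, qHTS format: wild-type CHO-K1, 16hr compound treatment, 1hr reagent incubation, fluorescence read.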
# [10] = Caspase-3/7 induction in CHO-K1 cells by small molecules, qHTS assay (AID 1346980); further: nearly all actives have a fitted effect of over 15% in size
# Outline: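 Wild-type CHO-K1 cells exposed to compounds for 17hr at 37 C, 5% CO2. Caspase-3/7 activity then measured by Caspase-Glo 3/7 luminescence after 30min at room temperature.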
# [11] = Caspase-3/7 induction in HepG2 cells by small molecules, qHTS cell viability counter screen (AID 1346981); further: series mostly up to about 92 µM; nearly all actives have a fitted effect of over 30% in size
# Outline: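 Multiplexed with the caspase-3/7 assay: HepG2 cells, 16 hr compound treatment, CellTiter-Fluor viability detection by fluorescence.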
# [12] = molecular target: Cytochrome P450 2D6 (Homo sapiens) (UniProt P10635); assay: Cytochrome P450 Family 2 Subfamily D Member 6 (CYP2D6) small molecule antagonists: luciferase reporter qHTS assay (AID 1671196); further: nearly all actives have a fitted effect of over 50% in size; further: potency means the concentration at half of the fitted maximal effect
# Cytochrome P450 2D6 (Homo sapiens), sequence (P10635 whole entry, looked up): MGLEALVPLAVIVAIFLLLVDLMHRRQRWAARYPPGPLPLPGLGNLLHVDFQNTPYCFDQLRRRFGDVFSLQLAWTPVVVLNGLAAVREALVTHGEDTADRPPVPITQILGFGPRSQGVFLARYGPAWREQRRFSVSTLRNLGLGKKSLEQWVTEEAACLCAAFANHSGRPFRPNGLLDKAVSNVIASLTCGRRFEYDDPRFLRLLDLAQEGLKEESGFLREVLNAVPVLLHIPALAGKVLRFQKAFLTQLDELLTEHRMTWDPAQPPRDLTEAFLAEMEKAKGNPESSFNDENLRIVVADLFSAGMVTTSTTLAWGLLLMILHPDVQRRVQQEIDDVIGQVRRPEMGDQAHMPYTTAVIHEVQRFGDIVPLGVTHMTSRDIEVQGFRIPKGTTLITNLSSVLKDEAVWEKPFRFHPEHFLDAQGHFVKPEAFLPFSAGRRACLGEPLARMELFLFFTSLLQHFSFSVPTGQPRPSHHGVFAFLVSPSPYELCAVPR
# Outline: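 Luminescence (RLU), read 20 min after detection reagent, indicated CYP2D6 conversion of proluciferin to luciferin during a 1 h NADPH-dependent reaction at room temperature.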
# [13] = molecular target: Progesterone receptor (Homo sapiens) (UniProt P06401); assay: qHTS assay to identify small molecule antagonists of the progesterone receptor (PR) signaling pathway (AID 1346795; active means well fitted inhibition curve with a large enough effect in the signal ratio in the repeat runs, not every such curve was filed as active; the % refers to the signal ratio; further: potency means the concentration at half of the fitted maximal effect)
# Outline: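 In HEK293T cells bearing the PR-UAS-bla reporter, compound effects on promegestone-driven (1 nM) beta-lactamase expression are assessed after 16 hr using a fluorescent FRET substrate incubated 2 hr at room temperature.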
# [14] = molecular target: Nuclear receptor subfamily 1 group I member 2 (Homo sapiens) (UniProt O75469); assay: Human pregnane X receptor (PXR) small molecule agonists, qHTS assay (AID 1346982); further: nearly all actives have a fitted effect of over 35% in size; further: potency means the concentration at half of the fitted maximal effect
# Nuclear receptor subfamily 1 group I member 2 (Homo sapiens), sequence (O75469 whole entry, looked up): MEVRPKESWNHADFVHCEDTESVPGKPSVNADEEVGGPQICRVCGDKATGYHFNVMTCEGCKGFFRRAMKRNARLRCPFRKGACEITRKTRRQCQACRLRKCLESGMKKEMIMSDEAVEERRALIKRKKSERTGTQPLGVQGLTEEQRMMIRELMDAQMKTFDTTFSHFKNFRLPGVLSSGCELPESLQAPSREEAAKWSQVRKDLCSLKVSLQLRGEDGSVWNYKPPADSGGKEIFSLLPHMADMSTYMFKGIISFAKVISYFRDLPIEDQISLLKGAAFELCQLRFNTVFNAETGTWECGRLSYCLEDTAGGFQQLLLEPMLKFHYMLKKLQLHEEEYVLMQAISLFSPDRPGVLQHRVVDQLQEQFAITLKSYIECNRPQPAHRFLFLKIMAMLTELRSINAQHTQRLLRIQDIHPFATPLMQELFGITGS
# Outline: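 We seeded PXR-Luc HepG2 cells in assay medium containing 5% charcoal-stripped FBS, added compounds 5 hr later, incubated 24 hr, and read luminescence with ONE-Glo reagent.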
# [15] = molecular target: Thyrotropin-releasing hormone receptor (Homo sapiens) (UniProt P34981); assay: qHTS assay to identify small molecule antagonists of the thyrotropin-releasing hormone receptor (TRHR) signaling pathway (AID 1346877; active means well fitted inhibition curve with a large enough effect in the repeat runs, not every such curve was filed as active; further: series mostly up to about 51 µM)
# Thyrotropin-releasing hormone receptor (Homo sapiens), sequence (P34981 whole entry, looked up): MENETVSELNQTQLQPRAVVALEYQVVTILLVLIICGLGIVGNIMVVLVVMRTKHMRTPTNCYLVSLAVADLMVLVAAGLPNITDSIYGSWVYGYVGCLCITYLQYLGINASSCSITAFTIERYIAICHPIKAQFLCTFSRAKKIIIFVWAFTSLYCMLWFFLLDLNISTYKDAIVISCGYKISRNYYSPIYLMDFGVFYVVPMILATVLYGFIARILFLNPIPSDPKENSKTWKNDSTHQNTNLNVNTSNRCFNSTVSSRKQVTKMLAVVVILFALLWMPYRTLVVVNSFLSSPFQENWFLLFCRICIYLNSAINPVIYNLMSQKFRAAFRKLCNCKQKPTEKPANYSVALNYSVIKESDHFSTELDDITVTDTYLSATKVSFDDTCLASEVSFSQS
# Outline: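 Screening used HEK293 cells engineered with TRHR, with a brief 5 min room-temperature compound exposure preceding addition of TRH to 1 nM. The read-out was kinetic calcium-dye fluorescence, concentration-response from 15 doses in triplicate.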
# [16] = molecular target: Thyrotropin-releasing hormone receptor (Homo sapiens) (UniProt P34981); assay: qHTS assay to identify small molecule agonists of the thyrotropin-releasing hormone receptor (TRHR) signaling pathway (AID 1346891; calls by dose curve; further: series mostly up to about 58 µM)
# Outline: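 Screening of agonists relied on calcium signalling in HEK293 cells expressing human TRHR: dye loading 2 h at 37 °C preceded compound addition and a 3-min fluorescence time course.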
# [17] = molecular target: Nuclear receptor subfamily 1 group I member 2 (Homo sapiens) (UniProt O75469); assay: CYP3A4 induction through human pregnane X receptor (PXR) by small molecules, qHTS assay (AID 1346984); further: nearly all actives have a fitted effect of over 40% in size
# Outline: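 qHTS, concentration-response format: HepG2 DPX-2 line, PXR/CYP3A4-luc. Exposure 24 h, 37C. Substrate Luciferin-IPA 3uM final, 3 h. Detection One-Glo, 30 min RT.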
# [18] = molecular target: Nuclear receptor subfamily 1 group I member 2 (Homo sapiens) (UniProt O75469); assay: Human pregnane X receptor (PXR) activation by small molecules, qHTS assay (AID 1346985); further: nearly all actives have a fitted effect of over 40% in size
# Outline: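 DPX-2 cells (HepG2 co-transfected with a PXR response element and a CYP3A4-promoter luciferase construct) were seeded at 2,000 per well, rested 5 hr at 37C, then exposed to DMSO-dissolved compounds for 24 hr. Activation was read as luciferase luminescence.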
# [19] = molecular target: Nuclear receptor subfamily 1 group I member 2 (Rattus norvegicus) (UniProt Q9R1A7); assay: Rat pregnane X receptor (rPXR) activation by small molecules, qHTS assay (AID 1346983); conditions: rPXR luciferase reporter cells, One-Glo luminescence, 24 h; max activation: stronger effect = higher value; further: nearly all actives have a fitted effect of over 20% in size
# Nuclear receptor subfamily 1 group I member 2 (Rattus norvegicus), sequence (Q9R1A7 whole entry, looked up): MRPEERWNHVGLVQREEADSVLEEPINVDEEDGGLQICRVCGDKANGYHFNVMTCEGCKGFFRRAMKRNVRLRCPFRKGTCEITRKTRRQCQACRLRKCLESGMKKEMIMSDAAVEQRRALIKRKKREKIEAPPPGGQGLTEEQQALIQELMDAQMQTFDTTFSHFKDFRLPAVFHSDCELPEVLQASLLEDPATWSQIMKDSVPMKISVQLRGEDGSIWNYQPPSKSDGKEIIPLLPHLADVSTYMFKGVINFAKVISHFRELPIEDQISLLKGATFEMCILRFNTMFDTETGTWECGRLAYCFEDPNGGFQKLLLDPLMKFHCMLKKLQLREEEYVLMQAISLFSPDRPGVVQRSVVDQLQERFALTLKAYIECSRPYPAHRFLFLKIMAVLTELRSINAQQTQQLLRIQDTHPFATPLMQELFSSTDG
# Outline: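 Cell-based rPXR activation assay: rPXR cells, 2,000 per well, rested 5hr at 37 C, then exposed to compounds in DMSO for 24 hr at 37 C. Luciferase activity read by One-Glo luminescence after 30 min at room temperature.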
Structure (SMILES),Potency [1],Potency [2],Potency [3],outcome [4],outcome [5],outcome [6],Potency [7],Potency [8],Potency [9],outcome [10],Potency [11],Potency [12],Potency [13],Potency [14],outcome [15],Potency [16],Potency [17],Potency [18],max activation [19] [%]
C=CC(C)=CCC=C(C)C,inactive,inactive,inactive,inactive,inactive,inactive,inactive,inactive,inactive,inactive,inactive,inactive,–,–,–,–,–,–,–
NC(=O)N(O)[C@@H]1COc2cc(OCc3ccccc3)ccc21,–,–,–,inactive,inactive,inactive,–,inactive,24.3 µM (active),inactive,inactive,10 µM (active),13.7 µM (active),12.2 µM (active),–,–,–,–,–
CCCCCC=CCC=CCCCCCCCC(=O)OCC,–,inactive,inactive,inactive,inactive,–,inactive,inactive,–,inactive,inactive,inactive,–,29.8 µM (active),inactive,inactive,inactive,inactive,–
O=C(O)Cc1ccc(-c2ccccc2)cc1,–,inactive,inactive,inactive,inactive,inactive,inactive,inactive,inactive,inactive,inactive,inactive,inactive,inactive,inactive,inactive,inactive,inactive,-2.71
CCCOC(=O)c1ccc(C(=O)OCCC)nc1,–,inactive,inactive,inactive,inactive,–,inactive,inactive,inactive,inactive,inactive,inactive,–,inactive,inactive,inactive,–,–,–
CC(=O)Nc1ccc(N)cc1,–,inactive,inactive,inactive,–,inactive,inactive,inactive,inactive,inactive,inactive,40.5 µM (active),inactive,–,–,–,–,–,–
OCCSc1ccccc1,inactive,–,–,inactive,inactive,inactive,inactive,inactive,inactive,inactive,inactive,inactive,–,inactive,–,–,–,–,–
Cc1nccn1-c1ccc(Sc2cccc(C3(C(N)=O)CCOCC3)c2)cc1,–,–,–,–,inactive,inactive,8.63 µM (active),inactive,7.7 µM (active),inactive,–,35.6 µM (active),–,13.7 µM (active),inactive,inactive,–,–,–
CCCCC/C(=C\c1ccccc1)CO,inactive,inactive,inactive,inactive,inactive,inactive,inactive,–,–,inactive,inactive,–,–,inactive,–,inactive,–,–,–
Cc1ccc(/C=N/n2c(-c3ccccc3)csc2=S)cc1,inactive,–,–,–,–,inactive,inactive,inactive,–,inactive,inactive,inactive,–,23.7 µM (active),inactive,inactive,–,–,–
CCCCN(CCCC)CCCOC(=O)c1ccc(N)cc1,–,inactive,–,inactive,inactive,inactive,–,inactive,inactive,inactive,inactive,0.0219 µM (active),–,inactive,inactive,inactive,inactive,inactive,–
O=C(O)c1snc(Cl)c1Cl,inactive,inactive,inactive,inactive,inactive,–,inactive,inactive,inactive,inactive,inactive,inactive,–,inactive,–,inactive,–,–,–
